# Compounds without any hit were thinned out: in the full panel of roughly 83,000, 20% have a hit.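 Single-dose data. Exposure time 48 hours. Values below 10 considered active.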 Calls of active or inactive are those of the source.
# Tested on: NCI/ADR-RES ovarian
# Assay: NCI-60 one-dose screen, 48 h (100 = growth as untreated, 0 = no growth, -100 = all killed)
# Settings: 10 µM unless noted
# Experimental: Growth inhibition of the NCI/ADR-RES human […] tumor cell line is measured as a screen for anti-cancer activity. Cells are grown in 96 well plates and exposed to the test compound for 48 hours. Compounds are tested at a single concentration, which is 10^-5 M for most compounds. The reported endpoint is percent growth (GI% or GIPRCNT), where numbers from 0 - 100% represent growth inhibition, and numbers from -100% - 0 represent cell death. For example, a value of 40 represents 60% growth inhibition. A value of 0 means no net growth occurred over the course of the experiment. A value of -40 indicates 40% of cells at the beginning of the experiment died by the end of the experiment. A value of -100 means all cells are dead at the end of the experiment.
# NCI-60 Human Tumor Cell Lines Screen was performed using the standard one-dose NCI protocol, which is described in more detail at https://dtp.cancer.gov/discovery_development/nci-60/default.htm.
# Compounds with GIPRCNT values below 10 were considered active. Activity score was based on GIPRCNT using the following formula: […]
# Score is 0 for GIPRCNT values of 100 or above, 50 for GIPRCNT values of 0, and 100 for GIPRCNT values of -100.
row,Compound,growth
1,CCCN(CCSSCCNc1nc(N(C)O)nc(N(C)O)n1)c1nc(N(C)O)nc(N(C)O)n1,85.1% (inactive)
2,C1CCC(N2CN3c4nonc4N4CN(C5CCCCC5)CN5c6nonc6N(C2)C3C45)CC1 (stereo not given),93.3% (inactive)
3,N#CC1=C(N)Oc2c(sc3c(F)cccc23)C1c1ccc([N+](=O)[O-])cc1 (stereo not given),-14.2% (active)
4,Ic1ccc(Nc2nc3nonc3nc2Nc2ccc(I)cc2)cc1,3.09% (active)
5,COc1ccc(C/C(C)=C(\c2ccc(Cl)cc2)c2ccc(OCCCN(C)C)cc2)cc1,88.7% (inactive)
6,O=CCCCOCc1ccccc1,97.4% (inactive)
7,CCCCO[C@@H]1C=C2[C@H]3CC(C)(C)C(=O)C[C@]3(C(=O)O[C@@H]3O[C@H](CO[C@@H]4O[C@H](CO)[C@@H](OC5OC(C)C(O)C(O)C5O)[C@H](O)[C@H]4O)[C@@H](O)[C@H](O)[C@H]3O)CC[C@@]2(C)[C@]2(C)CC[C@H]3C(C)(C)C(=O)CC[C@]3(C)[C@@H]12 (stereo not given in full),83.8% (inactive)
8,Cn1cc(-c2csc(-c3cn(C)c4ccccc34)n2)c2cnccc21,41.8% (inactive)
9,CCOC(=O)c1cnn(CC(C)O)c1NC(=O)NCc1cccc(F)c1 (stereo not given),96.9% (inactive)
10,Cc1cccc(N=Nc2cccc(C)c2)c1,108% (inactive)
11,Cc1ccc2nc(-c3ccc(C(=O)N/N=C/c4ccc([N+](=O)[O-])cc4)cc3)[nH]c2c1,106% (inactive)
12,O=[N+]([O-])c1ccccc1Nc1ccc2ccccc2c1,105% (inactive)
13,COc1ccc(-c2nc3ccc(C)cc3c3c2c(=O)n(C)c(=O)n3C)cc1OC,92.5% (inactive)
14,C=C(C)[C@@H]1CC[C@]2(C)[C@H](C=CC3=C4C[C@@](C)(CO)CC[C@]4(C)CC[C@]32C)[C@@]1(C)CCCN,-40.7% (active)
15,O=C1NC(=O)C(c2coc3cc(Br)ccc23)=C1c1c[nH]c2ccccc12,34% (inactive)
16,COc1cc(O)c2c(=O)c3c(CC=C(C)C)cc(OC)c(O)c3oc2c1,16.1% (inactive)
17,C[C@@H]1CN(c2cnc(C(=O)Nc3cc(F)cc4cccnc34)cn2)C[C@H](C)N1,66% (inactive)
18,CCCCn1c(NC(C)=O)c(S(=O)(=O)c2ccccc2)c2nc3ccccc3nc21,97.7% (inactive)
19,Cc1cc(=O)n(C(=S)Nc2ccc(Cl)cc2)c2cc(O)ccc12,103% (inactive)
20,O=C(/C=C/c1ccco1)Nc1ncc(Cc2cc(Cl)ccc2Cl)s1,-0.63% (active)

row,Compound,growth
1,C=CCn1cc(-c2nc3ccccc3s2)c2cc(-c3ccc4c5c(cccc35)C(=O)N(CCO)C4=O)ccc21,98.3% (inactive)
2,Nc1c(C(=O)Nc2cccc3ncccc23)sc2nc3c(cc12)CN(Cc1ccccc1)CC3,87.9% (inactive)
3,CN1CCN(c2ccc(NC3=CC(=O)c4ncncc4C3=O)cc2)CC1,-20.4% (active)
4,C(=C(\C1=NCCN1)n1ccc2ccccc21)/c1ccccc1,97.6% (inactive)
5,Fc1cc2[nH]ncc2c2c3c(c(-c4cn[nH]c4C(F)(F)F)nc12)CCCC3,45.6% (inactive)
6,c1cc(OCCN2CCCCC2)ccc1CNc1ccc2nc(CCC3CCCCC3)[nH]c2c1,63.8% (inactive)
7,CNC(=O)c1cc(Oc2ccc3c(c2)sc2nc(-c4ccc(NC(=O)[C@@H](NC(=O)OC)C(C)C)cc4)cn23)ccn1,65.1% (inactive)
8,CCOC(=O)c1nnn(Cc2cc(=O)oc3ccc(O)cc23)c1C,108% (inactive)
9,COC(=O)c1ccc2cc(OC)c(OC)cc2c1,107% (inactive)
10,O=C(/C=C/c1ccccc1)N(C1CCCCC1)C1CCCCC1,74.5% (inactive)
11,CCOC(=O)C/C(=N\Nc1cc(=O)[nH]c2ccc(C)cc12)C(=O)OCC,105% (inactive)
12,COc1ccc(C/C(C)=C(\c2ccc(O)cc2)c2ccc(OCCN3CCCCC3)cc2)cc1,90.5% (inactive)
13,O=C(C[C@]1(O)C(=O)Nc2ccc(Br)cc21)c1ccco1,100% (inactive)
14,CC[C@H](Nc1nc(N)nc(C)c1C#N)c1nc2cccc(CN(C)c3ncc(C(=O)NO)cn3)c2c(=O)n1-c1ccccc1,73.3% (inactive)
15,Cc1nn(-c2ccc([N+](=O)[O-])cc2)c2ncnc(N/N=C/c3ccccc3O)c12,6.28% (active)
16,CC1(C)CC(=O)C2=C(C1)C(c1ccc(Cl)cc1)n1ncc(C#N)c1N2 (stereo not given),106% (inactive)
17,C=C(C)[C@@H]1CC[C@]2(CO)CC[C@]3(C)[C@H](CC[C@@H]4[C@@](C)(CCCN)[C@H](C(=C)C)CC[C@]43C)[C@@H]12,-80.4% (active)
18,Brc1ccc(Nc2nc(Nc3cnc4ccccc4c3)c3[nH]cnc3n2)cc1,92.4% (inactive)
19,Cc1nc2sc(C(=O)Nc3cccc4ccccc34)c(N)c2cc1C(=O)c1ccccc1,12.9% (inactive)
20,CN1C(=O)/C(=C/c2ccc(C(=O)Nc3ncc(Cc4cccc(C(F)(F)F)c4)s3)cc2)SC1=S,33.4% (inactive)

# Source: PubChem BioAssay (NCI)
